According to PubChem BioAssay:
Activity calls are given as the source filed them.

Assay: optical density shifts of acrAB sulA E. coli – strain DRC41, OD650, 48 h, E. coli filamentation inducer project, primary screen (AID 1152);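 note: E. coli MC1000 strain DRC41 lacking acrAB efflux pump and sulA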
Settings: higher = more signal, called active from +8 up or from −8 down

z-score, inactive:
CCOC(=O)[C@H](Cc1ccccc1)NC(=O)CCC1CC(OC(=O)NCc2ccc3c(c2)OCO3)CC2(CCCC(COC(=O)NCCOC)O2)O1 (stereo partly specified) -0.11, CCOC(=O)[C@H](Cc1ccccc1)NC(=O)CCC1CC(OC(=O)NCc2ccc3c(c2)OCO3)CC2(CCCC(COC(=O)NCCCN3CCCC3=O)O2)O1 (stereo partly specified) 0.169, COC(=O)[C@H](C)NC(=O)CCC1CC(OC(=O)NCCc2ccc(F)cc2)CC2(CCCC(COC(=O)NCCOc3ccccc3)O2)O1 (stereo partly specified) -0.651, O=C1CCCC=C1C(O)C1CCCCC1 (stereo unspecified) 0.411, CCOC(=O)NN=C1C[C@@H](O)[C@@H](O)[C@@H]2[C@@H]3C(=O)N(c4ccc(F)cc4F)C(=O)[C@@H]3CC[C@H]12 -0.57, CC(=O)OC[C@H]1O[C@H](CC=NO[C@@H](C)c2cc(-c3c(C)cc(C)cc3C)no2)C=C[C@@H]1OC(C)=O 0.11, CCOC(=O)CCN1C(=O)[C@H]2[C@H]3[C@H](O)[C@H](O)CC(=NO[C@@H]4O[C@H](CO)[C@@H](O)[C@H](O)[C@H]4O)[C@H]3CC[C@H]2C1=O 0.131, CCOC(=O)[C@H](CC(C)C)NC(=O)CCC1CC(OC(=O)NCCc2ccc(F)cc2)CC2(CCCC(COC(=O)NCc3cccc(C(F)(F)F)c3)O2)O1 (stereo partly specified) 0.265, C[C@H]1CC[C@@H](C(=O)O)N[C@@H]1c1cccc(N2CCCC2=O)c1 1.04, CC(=O)OC[C@H]1O[C@@H](ON=C2[C@H]3CCn4c(=O)n(-c5ccccc5)c(=O)n4[C@H]3[C@H](O)[C@@H]3O[C@H]23)[C@H](OC(C)=O)[C@@H](OC(C)=O)[C@@H]1OC(C)=O -0.132, CCOC(=O)[C@H](CC(C)C)NC(=O)CCC1CC(OC(=O)NCCc2ccc(F)cc2)CC2(CCCC(COC(=O)NCCCN3CCCC3=O)O2)O1 (stereo partly specified) -0.237, CC(CCC(=O)OC[C@H]1O[C@H](C#Cc2ccccc2)C=C[C@@H]1Oc1ccc(C)cc1)=NOC[C@@H](C)[C@H](OCc1ccccc1)C(C)C -0.321, CCOC(=O)[C@H](Cc1ccccc1)NC(=O)CCC1CC(OC(=O)NCc2cccc3ccccc23)CC2(CCCC(COC(=O)NCCc3ccccc3OC)O2)O1 (stereo partly specified) -0.0287, COC(=O)[C@H](C)NC(=O)CCC1CC(OC(=O)NCCc2ccc(F)cc2)CC2(CCCC(COC(=O)NCCc3ccccc3OC)O2)O1 (stereo partly specified) 0.121, CCOC(=O)NN=C1C[C@@H](O)[C@@H](O)[C@@H]2[C@@H]3C(=O)N(C[C@@H]4CCCO4)C(=O)[C@@H]3CC[C@H]12 0.138, CON=C1c2cc(OC)ccc2O[C@H](c2cccc(OC)c2)[C@H]1O 0.788, COC(=O)[C@H](C)NC(=O)CCC1CC(OC(=O)NCc2ccc3c(c2)OCO3)CC2(CCCC(COC(=O)NCCC(C)C)O2)O1 (stereo partly specified) -1.06, C[C@H]1C=CCC(=O)OC[C@H](C)C(=O)N2CCC[C@H]2C(=O)OC1 0.392, CCCNC(=O)OC[C@H]1O[C@H](CCON=C2C[C@@H](O)[C@@H](O)[C@@H]3[C@@H]4C(=O)N(CC)C(=O)[C@@H]4CC[C@@H]23)C=C[C@@H]1Oc1ccc(OC)cc1 0.599, COC(=O)[C@@H]1CC[C@H](C)[C@@H](c2ccc(C)cc2)N1C(=O)c1ccc(C=NO[C@@H](C)c2cc(-c3c(C)cc(C)cc3C)no2)cc1 0.934, CC(C)(C)N1C(=O)[C@H]2[C@H]3[C@H](O)[C@H](O)CC(=NNC(=O)OCc4ccccc4)[C@H]3CC[C@H]2C1=O -1.57, CO[C@@H]1COC(=O)CC=C[C@H](C)[C@H](OC)COC(=O)[C@@H]2CCCN2C(=O)CC=C[C@H]1C -0.2, Cc1cc2c(nc1C)CCCCN2CC(O)CN1CCCc2nc(-c3ccc(Br)cc3)ccc21 (stereo unspecified) 0.453, COc1ccc(O[C@H]2C=C[C@@H](C#Cc3ccccc3)O[C@@H]2CO)cc1 0.311, C#CCCCON=C1C[C@@H](O)[C@@H](O)[C@@H]2[C@@H]3C(=O)N(C[C@@H]4CCCO4)C(=O)[C@@H]3CC[C@H]12 -0.25, O=C1[C@H]2[C@H]3[C@H](O)[C@H](O)CC(=NO[C@@H]4O[C@H](CO)[C@@H](O)[C@H](O)[C@H]4O)[C@@H]3CC[C@H]2C(=O)N1c1cccc(Oc2ccccc2)c1 -0.192, CC#CCOCCC=C1c2ccccc2[C@@H](OC)[C@@H]1C 0.673, CCOC(=O)[C@H](CC(C)C)NC(=O)CCC1CC(OC(=O)NCc2ccc3c(c2)OCO3)CC2(CCCC(COC(=O)NCCOc3ccccc3)O2)O1 (stereo partly specified) -0.832, CON=C(C)CCN1CCCCc2nc(C)c(C)cc21 -1.23, C=CC[C@@H]1C=C[C@H](ON=CC[C@@H]2C=C[C@H](OC(C)=O)[C@@H](COC(C)=O)O2)[C@@H](CO)O1 0.4, C[C@@H]1CC[C@@H](C(=O)O)N[C@H]1c1cccc(N2CCOCC2)c1 0.563, CC(=O)OC[C@H]1O[C@H](CC=NOC[C@@H](O)COCc2ccco2)C=C[C@@H]1OC(C)=O 0.241, CC(CCN1CCc2nc(-c3ccccc3)c(-c3ccccc3)cc2C1)=NO[C@H](C)c1cn([C@H](CO)Cc2ccccc2)nn1 -1.52, CCOC(=O)CCN1C(=O)[C@H]2[C@H]3[C@H](O)[C@H](O)CC(=NNC(=O)OCc4ccc(OC)cc4)[C@H]3CC[C@H]2C1=O -0.448, CC(=O)OC[C@H]1O[C@@H](ON=C(C)CCC(=O)OC[C@H]2O[C@H](C#Cc3ccccc3)C=C[C@@H]2Oc2ccc(C)cc2)[C@H](OC(C)=O)[C@@H](OC(C)=O)[C@@H]1OC(C)=O -0.446, O=C1CCCC=C1C(O)c1ccc([N+](=O)[O-])cc1 (stereo unspecified) 0.134
